Growth data for 14 molecules are collected here from PubChem BioAssay (NCI).

Compounds without any hit were thinned out: in the full panel of roughly 83,000, 20% have a hit.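 Compound tested at a single concentration for 48 hours in 96-well plates; a percent growth value below 10 was scored as active.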 A number with no mark means an inactive call. Active and inactive are the calls of the source.

This experiment concerns KM12 colon. Briefly: NCI-60 one-dose screen, 48 h (100 = growth as untreated, 0 = no growth, -100 = all killed). The note with it: 10 µM unless noted.
For `CCCCN1C(=O)/C(=c2\sc3n(c2=O)NC2C(N=3)N(CC)C(=O)N2CC)c2ccccc21` (centres undefined), the growth was 20.3%.
Regarding `NC(=O)c1c(NC(=O)c2ccc(Cl)cc2)sc2c1CCC(=O)C2`, the growth was 42.1%.
Consider `CC1(C)CC[C@]2(C(=O)O)CC[C@]3(C)C(=CC[C@@H]4[C@@]5(C)C[C@@H](Cc6cn([C@@H]7O[C@H](CO)[C@@H](O)[C@H](O)[C@H]7O)nn6)[C@H](O)C(C)(C)[C@@H]5CC[C@]43C)[C@@H]2C1`, for which the growth is 104%.
With `CCNCc1ccc(O)c2ncccc12`, the growth is 29.2%.
On to `CC(C)c1ccc(C(=O)Nc2sc3cc(O)ccc3c2C#N)cc1`, for which the growth was 21%.
Turning to `CCOC(=O)c1c(NC(=O)CSc2n[nH]c3nc4ccccc4n23)sc(CC)c1C`, the growth was 98.3%.
Consider `COc1cccc(/C=C/C(=O)c2cc3c(N)c(C(=O)Nc4cccc(Cl)c4C)sc3nc2C)c1`, for which the growth was -19.6% (active).
In the case of `Cc1nn(-c2ccccc2)c(N2CCCCC2)c1/C=N/NC(=O)Cn1c(=O)sc2ccccc21`, the growth is 54%.
For the molecule `COC(=O)Cc1nc(C#N)c(N(C)C)o1`, the growth is 94.7%.
For `N=C(N)c1ccc(-c2ccc(-c3ccc(Cl)cc3Cl)s2)cc1F`, the growth is -86.3% (active).
As for `C/C(C=O)=C\c1ccc2c(c1)OCO2`, the growth was 110%.
Regarding `Cc1ccc(/C=C(\C#N)C(=O)Nc2ncc(Cc3cc(Cl)ccc3Cl)s2)o1`, the growth was 27%.
For `C[C@@H]1CC[C@@]2(OC1)O[C@H]1C[C@H]3[C@@H]4CC=C5C[C@@H](O[C@@H]6O[C@H](CO)[C@@H](O[C@@H]7O[C@@H](CO)[C@H](O)[C@H]7O)[C@H](O)[C@H]6O[C@@H]6O[C@@H](C)[C@H](O)[C@@H](O)[C@H]6O)CC[C@]5(C)[C@H]4CC[C@]3(C)[C@H]1[C@@H]2C`, the growth is -90.6% (active).
For `CCOC(=O)c1cn2ncnc(Oc3ccc(NC(=O)NC4CC4)c(F)c3)c2c1C`, the growth is 101%.
